# Experimental data: the supplement of paper PMC10849652
# The full data set covers some 7,900 targets. This sample favours those with a hit. About 0.6% of all pairs of compound and target were hits.
# Compound: CC1=CC=C(C=C1)SC2=C3C=C(SC3=CN=C2)C(=O)N
# Assay: log2 fold change, soluble protein after heating vs DMSO (PISA); higher = thermal stabilisation; K562 cells, 10 uM, 30 min; active = over 0.2 and 3.5 SD of the protein, either way, in both replicates (recomputed)
# Procedure, shortened: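 Soluble protein was quantified by TMTpro 16plex LC-MS/MS after channel sums were equalised. It was obtained as the supernatant after 21,000xg for 90 min from pooled aliquots of K562 cells (2×10^6 cells/mL, 10 μM compound, 30 min) heated for 3 min across 48°C-58°C and extracted in PBS with 0.5% NP-40 at 4°C. Thermal stability values are relative to control samples and come from duplicates. They are given as log2 fold changes.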
# Chain of UniProt O00629 (O00629 whole entry, looked up): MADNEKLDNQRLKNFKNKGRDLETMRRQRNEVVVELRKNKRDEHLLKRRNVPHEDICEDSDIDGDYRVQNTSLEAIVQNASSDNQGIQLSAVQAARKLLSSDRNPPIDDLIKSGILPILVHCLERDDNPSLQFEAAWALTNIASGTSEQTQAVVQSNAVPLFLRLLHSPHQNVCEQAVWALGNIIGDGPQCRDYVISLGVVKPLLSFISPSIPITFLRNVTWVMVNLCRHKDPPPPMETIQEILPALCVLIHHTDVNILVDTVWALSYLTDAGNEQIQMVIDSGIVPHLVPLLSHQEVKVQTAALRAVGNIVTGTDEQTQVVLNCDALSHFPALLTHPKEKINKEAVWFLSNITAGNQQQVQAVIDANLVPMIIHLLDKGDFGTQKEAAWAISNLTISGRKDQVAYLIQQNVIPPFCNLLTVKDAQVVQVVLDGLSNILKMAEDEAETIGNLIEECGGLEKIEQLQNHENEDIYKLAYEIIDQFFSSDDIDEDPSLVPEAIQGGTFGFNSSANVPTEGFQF
# Chain of UniProt Q8WWC4 (Q8WWC4 whole entry, looked up): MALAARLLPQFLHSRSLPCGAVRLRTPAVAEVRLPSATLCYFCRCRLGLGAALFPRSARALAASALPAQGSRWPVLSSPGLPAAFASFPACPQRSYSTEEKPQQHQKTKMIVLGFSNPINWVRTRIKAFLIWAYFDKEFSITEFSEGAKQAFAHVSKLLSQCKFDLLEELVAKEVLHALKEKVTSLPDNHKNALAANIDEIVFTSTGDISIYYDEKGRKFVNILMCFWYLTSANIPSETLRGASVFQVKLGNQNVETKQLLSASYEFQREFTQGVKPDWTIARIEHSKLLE
# Chain of UniProt Q9Y496 (Q9Y496 whole entry, looked up): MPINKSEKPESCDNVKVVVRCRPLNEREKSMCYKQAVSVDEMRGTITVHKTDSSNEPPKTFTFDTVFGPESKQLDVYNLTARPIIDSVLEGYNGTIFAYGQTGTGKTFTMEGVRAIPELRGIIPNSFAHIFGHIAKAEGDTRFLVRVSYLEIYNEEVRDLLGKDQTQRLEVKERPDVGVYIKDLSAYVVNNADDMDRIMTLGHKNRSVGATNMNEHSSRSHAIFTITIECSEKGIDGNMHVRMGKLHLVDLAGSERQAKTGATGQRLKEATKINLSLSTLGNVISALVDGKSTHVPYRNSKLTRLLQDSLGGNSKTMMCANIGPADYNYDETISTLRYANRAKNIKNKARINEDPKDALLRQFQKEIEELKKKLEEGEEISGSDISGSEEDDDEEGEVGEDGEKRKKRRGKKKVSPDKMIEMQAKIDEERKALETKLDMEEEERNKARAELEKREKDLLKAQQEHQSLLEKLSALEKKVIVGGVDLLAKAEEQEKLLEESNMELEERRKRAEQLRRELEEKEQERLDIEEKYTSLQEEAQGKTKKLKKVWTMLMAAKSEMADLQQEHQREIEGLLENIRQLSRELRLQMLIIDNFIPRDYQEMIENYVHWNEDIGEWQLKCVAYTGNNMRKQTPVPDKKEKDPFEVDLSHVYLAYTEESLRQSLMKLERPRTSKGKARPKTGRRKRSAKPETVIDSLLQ
# Chain of UniProt P43362 (P43362 whole entry, looked up): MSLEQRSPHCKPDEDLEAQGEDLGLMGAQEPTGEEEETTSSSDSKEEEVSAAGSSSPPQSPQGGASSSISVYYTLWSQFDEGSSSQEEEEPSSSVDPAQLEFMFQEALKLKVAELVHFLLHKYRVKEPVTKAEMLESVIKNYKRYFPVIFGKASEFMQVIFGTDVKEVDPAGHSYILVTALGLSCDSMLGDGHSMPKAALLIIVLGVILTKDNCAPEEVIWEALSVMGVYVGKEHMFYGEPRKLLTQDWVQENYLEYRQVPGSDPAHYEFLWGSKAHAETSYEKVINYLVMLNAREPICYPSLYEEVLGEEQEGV
# Chain of UniProt Q9BU23 (Q9BU23 whole entry, looked up): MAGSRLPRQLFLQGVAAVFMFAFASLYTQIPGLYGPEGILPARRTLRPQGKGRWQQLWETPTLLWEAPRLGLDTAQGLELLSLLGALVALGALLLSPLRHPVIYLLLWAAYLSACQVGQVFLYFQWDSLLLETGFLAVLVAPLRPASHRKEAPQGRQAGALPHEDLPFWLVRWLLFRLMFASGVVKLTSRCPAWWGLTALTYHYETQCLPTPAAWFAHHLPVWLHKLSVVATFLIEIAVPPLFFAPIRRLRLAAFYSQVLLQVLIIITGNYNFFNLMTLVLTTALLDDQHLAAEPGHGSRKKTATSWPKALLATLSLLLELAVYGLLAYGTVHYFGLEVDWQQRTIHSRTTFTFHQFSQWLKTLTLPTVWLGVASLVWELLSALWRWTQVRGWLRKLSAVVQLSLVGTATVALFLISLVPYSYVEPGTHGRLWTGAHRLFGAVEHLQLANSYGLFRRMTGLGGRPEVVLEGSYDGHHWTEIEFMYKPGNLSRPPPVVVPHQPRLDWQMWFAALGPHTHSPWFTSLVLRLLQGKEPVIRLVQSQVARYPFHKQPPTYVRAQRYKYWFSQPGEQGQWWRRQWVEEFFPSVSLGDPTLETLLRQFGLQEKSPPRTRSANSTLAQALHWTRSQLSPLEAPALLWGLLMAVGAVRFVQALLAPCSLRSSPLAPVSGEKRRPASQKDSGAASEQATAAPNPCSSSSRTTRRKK
# Chain of UniProt Q96A72 (Q96A72 whole entry, looked up): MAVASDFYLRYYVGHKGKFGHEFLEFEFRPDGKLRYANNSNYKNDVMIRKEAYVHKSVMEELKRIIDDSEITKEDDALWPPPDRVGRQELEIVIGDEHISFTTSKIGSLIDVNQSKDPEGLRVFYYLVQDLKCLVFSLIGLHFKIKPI
# Chain of UniProt Q8WV07 (Q8WV07 whole entry, looked up): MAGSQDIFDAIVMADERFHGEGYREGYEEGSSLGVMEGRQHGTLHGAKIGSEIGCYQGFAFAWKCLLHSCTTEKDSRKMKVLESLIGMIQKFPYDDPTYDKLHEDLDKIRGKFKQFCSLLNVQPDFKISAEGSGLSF
# Chain of UniProt Q9C0E8 (Q9C0E8 whole entry, looked up): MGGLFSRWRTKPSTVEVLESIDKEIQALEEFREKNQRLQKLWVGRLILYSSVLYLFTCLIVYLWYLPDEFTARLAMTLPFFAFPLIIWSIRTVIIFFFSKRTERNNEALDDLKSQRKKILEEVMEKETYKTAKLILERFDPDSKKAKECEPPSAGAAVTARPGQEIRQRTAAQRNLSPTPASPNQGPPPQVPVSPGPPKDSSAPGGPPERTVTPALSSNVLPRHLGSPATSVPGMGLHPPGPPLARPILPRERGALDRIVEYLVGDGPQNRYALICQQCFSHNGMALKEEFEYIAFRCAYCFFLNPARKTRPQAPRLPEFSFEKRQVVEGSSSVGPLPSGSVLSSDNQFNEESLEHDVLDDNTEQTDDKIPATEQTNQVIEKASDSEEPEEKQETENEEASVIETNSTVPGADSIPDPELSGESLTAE
# Chain of UniProt Q92615 (Q92615 whole entry, looked up): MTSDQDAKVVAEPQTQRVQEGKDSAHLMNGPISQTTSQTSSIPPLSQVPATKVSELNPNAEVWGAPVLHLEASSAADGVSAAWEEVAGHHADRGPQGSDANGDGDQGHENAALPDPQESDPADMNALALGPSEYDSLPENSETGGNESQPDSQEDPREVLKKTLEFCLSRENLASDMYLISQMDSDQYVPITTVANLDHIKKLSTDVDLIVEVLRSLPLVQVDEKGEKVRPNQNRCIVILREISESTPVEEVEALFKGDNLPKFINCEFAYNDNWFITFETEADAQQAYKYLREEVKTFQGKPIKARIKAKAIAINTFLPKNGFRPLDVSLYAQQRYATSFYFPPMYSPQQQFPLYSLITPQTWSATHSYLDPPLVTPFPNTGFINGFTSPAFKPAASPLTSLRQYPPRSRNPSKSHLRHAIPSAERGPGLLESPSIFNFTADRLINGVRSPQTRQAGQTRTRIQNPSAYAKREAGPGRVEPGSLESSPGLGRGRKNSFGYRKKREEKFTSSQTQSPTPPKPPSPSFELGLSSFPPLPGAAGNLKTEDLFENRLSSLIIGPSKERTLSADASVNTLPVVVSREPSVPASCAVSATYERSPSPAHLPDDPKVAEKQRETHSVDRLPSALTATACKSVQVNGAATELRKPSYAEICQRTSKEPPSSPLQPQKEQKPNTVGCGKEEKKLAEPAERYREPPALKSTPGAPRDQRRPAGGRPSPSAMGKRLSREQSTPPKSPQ
# Chain of UniProt Q8TBB5 (Q8TBB5 whole entry, looked up): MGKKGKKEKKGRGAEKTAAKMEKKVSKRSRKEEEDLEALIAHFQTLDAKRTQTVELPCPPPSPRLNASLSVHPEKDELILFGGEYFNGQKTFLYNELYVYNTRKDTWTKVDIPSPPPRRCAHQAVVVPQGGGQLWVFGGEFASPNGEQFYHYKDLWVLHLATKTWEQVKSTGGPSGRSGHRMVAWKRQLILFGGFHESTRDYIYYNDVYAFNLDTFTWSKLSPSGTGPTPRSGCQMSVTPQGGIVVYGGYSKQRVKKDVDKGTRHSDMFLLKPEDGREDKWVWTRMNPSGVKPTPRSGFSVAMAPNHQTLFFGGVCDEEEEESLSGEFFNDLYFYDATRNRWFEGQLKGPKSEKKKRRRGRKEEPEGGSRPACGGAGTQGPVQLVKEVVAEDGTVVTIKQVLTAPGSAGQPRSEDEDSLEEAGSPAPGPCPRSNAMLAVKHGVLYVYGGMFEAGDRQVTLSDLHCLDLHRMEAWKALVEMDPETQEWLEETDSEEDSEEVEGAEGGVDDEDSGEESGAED
# Chain of UniProt Q96AQ8 (Q96AQ8 whole entry, looked up): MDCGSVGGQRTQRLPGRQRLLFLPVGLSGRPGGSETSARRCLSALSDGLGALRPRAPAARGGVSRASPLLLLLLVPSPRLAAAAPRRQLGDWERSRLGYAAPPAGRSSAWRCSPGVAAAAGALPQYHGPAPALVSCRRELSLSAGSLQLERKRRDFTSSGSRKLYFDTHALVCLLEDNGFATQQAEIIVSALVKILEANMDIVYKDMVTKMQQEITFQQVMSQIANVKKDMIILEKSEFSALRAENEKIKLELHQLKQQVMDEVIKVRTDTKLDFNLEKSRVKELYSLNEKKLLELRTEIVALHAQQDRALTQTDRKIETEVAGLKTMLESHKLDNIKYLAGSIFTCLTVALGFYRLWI
row,Target,log2 fold change
1,MCUR1 (UniProt Q96AQ8),-0.01 (inactive)
2,ITPRIP (UniProt Q8IWB1),-0.01 (inactive)
3,MAP2K1 (UniProt Q02750),0.029 (inactive)
4,LPGAT1 (UniProt Q92604),0.034 (inactive)
5,LMNB1 (UniProt P20700),-0.046 (inactive)
6,LTV1 (UniProt Q96GA3),-0.04 (inactive)
7,MAIP1 (UniProt Q8WWC4),0.083 (inactive)
8,MIER1 isoform 12 (UniProt Q8N108),0.002 (inactive)
9,KCT2 (UniProt Q8NC54),0.006 (inactive)
10,KPNA4 (UniProt O00629),0.017 (inactive)
11,MAPK12 (UniProt P53778),-0.022 (inactive)
12,LDLR (UniProt P01130),0.006 (inactive)
13,LMF2 (UniProt Q9BU23),0.025 (inactive)
14,LTN1 isoform 3 (UniProt O94822),-0.008 (inactive)
15,LRPPRC (UniProt P42704),0.222 (inactive)
16,MAD2L1 (UniProt Q13257),-0.003 (inactive)
17,LARP4B (UniProt Q92615),0.016 (inactive)
18,ILK (UniProt Q13418),0.025 (inactive)
19,LTO1 (UniProt Q8WV07),-0.021 (inactive)
20,KIF3A (UniProt Q9Y496),-0.076 (inactive)

row,Target,log2 fold change
1,MAP3K20 (UniProt Q9NYL2),-0.014 (inactive)
2,MAGOHB (UniProt Q96A72),0.008 (inactive)
3,MAP3K4 isoform 2 (UniProt Q9Y6R4),-0.018 (inactive)
4,LIMA1 isoform 4 (UniProt Q9UHB6),-0.014 (inactive)
5,MAGEC2 (UniProt Q9UBF1),-0.046 (inactive)
6,MAP2K3 isoform 3 (UniProt P46734),-0.051 (inactive)
7,MAGEA9 (UniProt P43362),-0.005 (inactive)
8,ILVBL (UniProt A1L0T0),0.005 (inactive)
9,MDN1 (UniProt Q9NU22),0.034 (inactive)
10,KIF21A isoform 4 (UniProt Q7Z4S6),-0.003 (inactive)
11,LNPK (UniProt Q9C0E8),-0.038 (inactive)
12,LRBA (UniProt P50851),-0.011 (inactive)
13,LEMD3 (UniProt Q9Y2U8),-0.005 (inactive)
14,LAMP2 (UniProt P13473),-0.043 (inactive)
15,KLHDC4 (UniProt Q8TBB5),-0.007 (inactive)
16,LBR (UniProt Q14739),-0.002 (inactive)
17,KHDC4 (UniProt Q7Z7F0),0.026 (inactive)
18,MAP4K4 isoform 3 (UniProt O95819),0.022 (inactive)
19,LEMD2 (UniProt Q8NC56),0.038 (inactive)
